This is a sample that favours compounds with a hit; in the whole collection about 2.4% have one here.
M1 PAM = positive allosteric modulators of human M1 muscarinic receptor | P11229 | CHO-K1 hM1, Fluo-8 calcium fluorescence, ACh EC20; 0% = ACh EC20, 100% = maximal ACh | activation, % at 3 µM | 360,000 compounds, 0.088% hits | AID 588819; in the data active means activation above about 19%, passing the limit was not always enough
Target sequence (P11229 whole entry, looked up): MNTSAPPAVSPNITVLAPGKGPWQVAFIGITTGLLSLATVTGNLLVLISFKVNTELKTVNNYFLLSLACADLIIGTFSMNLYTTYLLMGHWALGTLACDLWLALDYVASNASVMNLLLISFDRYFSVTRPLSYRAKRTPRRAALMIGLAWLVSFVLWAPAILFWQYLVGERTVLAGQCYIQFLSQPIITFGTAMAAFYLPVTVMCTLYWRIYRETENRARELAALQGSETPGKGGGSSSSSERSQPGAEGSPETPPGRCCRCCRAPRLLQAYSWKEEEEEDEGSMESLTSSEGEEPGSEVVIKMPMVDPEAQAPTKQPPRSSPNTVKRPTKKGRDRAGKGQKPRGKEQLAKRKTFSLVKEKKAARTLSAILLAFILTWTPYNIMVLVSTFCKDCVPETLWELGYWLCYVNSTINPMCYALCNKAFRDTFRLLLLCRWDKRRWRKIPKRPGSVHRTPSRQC
M1 ag = agonists of human M1 muscarinic receptor. CHO-K1 hM1, Fluo-8 calcium fluorescence, agonist mode; 0% DMSO, 100% acetylcholine EC100. activation, % at 3 µM. 360,000 compounds, 0.33% hits;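 active means activation above the run's mean compound activation plus 3 SD, cut at about 16% in these data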;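 further: peak over basal fluorescence ratio within a 140 s kinetic read after compound addition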
CHO-K1 Ca PAM = nonselective activator or artifact in parental CHO-K1 calcium assay. activation, % at 3 µM. ATP EC20, Fluo-8 calcium fluorescence; 0% at ATP EC20, 100% at ATP max. 360,000 compounds, 0.02% hits. AID 602247;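 active means activation above the run cutoff, the mean activation of all test compounds plus 3 SD, cut at about 40% in these data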;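 further: peak over basal fluorescence ratio in a 140 s read after ATP addition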
M1 ag parental = nonselective activator or artifact in parental CHO-K1 cells. Fluo-8 calcium fluorescence; scaled to maximal ATP response, vehicle zero. activation, % at 3 µM. 360,000 compounds, 0.48% hits. AID 602248; in the data active means activation above about 15%;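 further: untransfected CHO-K1 host cells lacking M1 receptor as counterscreen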
M1 antag = blocks human M1 muscarinic receptor; P11229; CHO-K1 hM1, Fluo-8 calcium fluorescence, ACh EC80 antagonist; inhibition, % at 3 µM; 360,000 compounds, 1.3% hits;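 active means percent inhibition above its own plate's cutoff, namely the mean of that plate's compound wells plus 3 SD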;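 further: peak over basal fluorescence ratio during 140 s after agonist addition; 0% = ACh EC80 plus DMSO and 100% = DMSO alone without agonist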
CHO-K1 Ca antag = nonselective inhibitor or artifact in parental CHO-K1 cells. 360,000 compounds, 0.6% hits. inhibition, % at 3 µM. ATP-induced calcium, Fluo-8 fluorescence;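 active means inhibition above a per-plate cutoff, the plate's mean sample inhibition plus 3 SD, cut at about 24% in these data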;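 further: 0% = DMSO plus EC80 ATP and 100% = DMSO alone without ATP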
* = called active by the depositor; . = not tested or not shown.

SMILES | M1 PAM | M1 ag | CHO-K1 Ca PAM | M1 ag parental | M1 antag | CHO-K1 Ca antag
COC(=O)c1ccc(C2c3[nH]c4ccccc4c3C[C@H]3C(=O)N(C)CC(=O)N23)cc1 (stereo not given in full) | -2 | 0 | -7 | 2 | 12 | -16
CC1(C)Cc2c(cnn2-c2ccc(F)cc2)C(NC(=O)CN2CCCC2=O)C1 (stereo not given) | 0 | -2 | 23 | 0 | -3 | -15
COc1ccc(C2=NN(CN3C(=O)C(=O)c4ccccc43)C(c3ccc(OC)cc3)C2)cc1 (stereo not given) | -2 | -2 | 5 | 4 | 1 | 6
Clc1cccc(Cl)c1Cn1ccc(C2CC2)n1 | 6 | -4 | 6 | 16* | -2 | 4
Cc1cc(/C=N/NC(N)=S)c(C)n1-c1ccc(Cl)cc1 | -6 | -6 | 5 | 18* | 3 | 4
O=C(CSc1nnc(Cc2cccs2)n1C1CC1)NC1CCS(=O)(=O)C1 (stereo not given) | 10 | 1 | 1 | 0 | 0 | -5
O=C(COc1ccccc1F)Nc1c2c(nn1-c1ccccc1)CS(=O)(=O)C2 | 5 | 0 | 0 | 3 | -1 | -1
CC(C)(C)CC(C)(C)NCC(O)COc1ccc2c(c1)CCC2 (stereo not given) | -24 | -3 | 13 | 3 | 49* | 2
O=C(CCCSc1nc2ccccc2[nH]1)NCc1ccccc1F | 8 | -11 | 18 | 17* | -11 | 0
CC1(c2ccc(OC(F)F)cc2)NC(=O)N(CC(=O)NC2CCCCC2)C1=O (stereo not given) | 5 | 10 | 18 | 3 | -12 | -19
COc1ccc(/C=C/c2cc(C(=O)O)c3ccccc3n2)cc1 | 0 | 8 | 5 | 21* | 4 | 2
O=C(C1CCCO1)N1CCN(C(=S)Nc2ccccc2F)CC1 (stereo not given) | 7 | -5 | 14 | 1 | -2 | -9
CC(C)N(C(=O)CSc1nc2ccccc2n1Cc1ccc(F)cc1)C(C)C | -18 | -3 | 1 | 1 | 32* | 10
Nc1cc(-c2ccccc2)n2c(n1)nc1ccccc12 | -27 | -9 | -10 | 0 | 92* | -7
C(=C\c1ccccc1)/CN1CCN(C(c2ccccc2)c2nnnn2C2CCCCC2)CC1 (stereo not given) | -26 | -6 | 3 | 0 | 43* | -10
C[C@H](CO)N1C[C@H](C)[C@@H](CN(C)S(=O)(=O)c2ccccc2)Oc2ccc(NC(=O)CCN3CCOCC3)cc2C1=O | -33 | -12 | -4 | 0 | 35* | 2
Cc1ccc(C(C)C)c(OCCn2ccnc2C)c1 | -30 | -10 | -12 | 1 | 99* | 6
CC1(C(=O)Nc2ccc3c(c2)OCO3)CCN1Cc1csc2ccccc12 (stereo not given) | -23 | 6 | 40* | 0 | 25 | -24
Brc1ccc(-c2cnc3n2CCCC3)cc1 | -18 | -5 | 5 | 1 | 9 | 0
O=C1NC[C@H](CCCCN2C[C@H](Cc3ccc(O)cc3)N(CCc3ccccc3)C(=O)C2=O)N(CCC2CCCCC2)C1=O | . | . | -13 | 0 | . | -9
CCOC(=O)Nc1ccc2c(c1)N(C(=O)CCN(CC)CC)c1ccccc1S2=O (stereo not given) | -27 | -9 | 13 | 1 | 59* | -10
CCN(CC)CCN1C(=O)C2C3c4ccccc4C(c4ccccc43)C2C1=O (stereo not given) | 7 | -6 | 21 | 1 | -28 | -15
Nc1ccc(N(CCO)CCO)cc1 | 3 | 0 | 5 | 1 | 2 | 100*
O=C(Nc1nnc(-c2ccc3c(c2)CCCC3)o1)c1ccccc1Cl | -1 | 0 | 8 | 0 | -1 | -3
CCOC(=O)c1c(OCC)[nH]c2ccc(O)cc12 | 6 | -3 | 17 | 0 | -3 | 4
SMILES | M1 PAM | M1 ag | CHO-K1 Ca PAM | M1 ag parental | M1 antag | CHO-K1 Ca antag
COc1ccc(NC(=O)CN2CCC(C(=O)c3ccc(F)cc3)CC2)c(OC)c1 | -1 | -2 | -9 | 37* | 2 | -11
CCN1CCN(c2ccc(S(=O)(=O)N3CCOCC3)cc2N)CC1 | 10 | -5 | -19 | 0 | -14 | 8
COc1ccc(CN2CCN(C(=O)CCC(=O)Nc3nnc(C4CCCCC4)s3)CC2)cc1F | -17 | -2 | 27 | 5 | 34* | -15
O=C(COc1cccnc1[N+](=O)[O-])Nc1cccc(S(=O)(=O)N2CCCCC2)c1 | 5 | -8 | 17 | 2 | -5 | -10
O=C(O)c1ccc(CSc2nc3ccccc3c(=O)n2-c2ccccc2)cc1 | 8 | -2 | 26 | 1 | -15 | -10
CCN(CC)C(=O)CSc1nsc(SCC(=O)N(CC)CC)c1C#N | -6 | -3 | -9 | 0 | 15 | 26*
COC(=O)c1cc2c(C)c(C)c3ccccn3c-2c1C(=O)OC | 5 | -3 | 10 | 1 | -5 | 0
CCN(CC)CCn1c2c(c(SCC(=O)Nc3ccc(C)c(F)c3)nc1=O)CCCC2 | -26 | -8 | 11 | 0 | 50* | -5
OC[C@@H]1CN(Cc2ccc3c(c2)OCO3)C[C@H](n2cnc3c(NCc4ccc(F)cc4)ncnc32)O1 | 7 | 3 | 26 | 6 | -7 | 4
CCN(CC)c1ncnc2c1ncn2[C@H]1CN(Cc2cc(OC)c(OC)c(OC)c2)C[C@@H](CO)O1 | 6 | 0 | 16 | 0 | -13 | 1
COc1ccc(C2=NOC(Cn3nc(C(=O)NCc4ccco4)cc3-c3ccccc3)C2)cc1 (stereo not given) | -21 | 0 | -10 | 7 | 33* | -1
COc1cccc(OC)c1C(=O)NCCOc1cc(C)cc(C)c1 | 6 | 1 | 4 | 15* | -11 | 10
CCc1nnc(NC(=O)CSc2nc3cc(OC)ccc3cc2C)s1 | -2 | -6 | -13 | 0 | 0 | 7
CCOc1ccc(N/C(N)=N/c2nc(C)cc(C)n2)cc1 | -19 | 6 | -4 | 17* | 16 | 8
c1ccc(CCC2CCCCN2Cc2nc(-c3ccc4c(c3)OCO4)no2)nc1 (stereo not given) | -14 | -3 | -14 | 8 | 35* | 2
Cc1cc([N+](=O)[O-])ccc1NCc1ccc2c(c1)OCCO2 | 15 | -1 | 12 | 2 | -21 | -6
CC(NC(=O)COC(=O)CCC(=O)c1ccc(F)cc1)c1ccccc1 (stereo not given) | 15 | 3 | -15 | 0 | -6 | -5
O=C(OCc1ccc(F)cc1)c1cc(S(=O)(=O)N2CCCCC2)ccc1N1CCOCC1 | 5 | -2 | -2 | 0 | -1 | 3
O=C(Nc1ccc(CN2CCOCC2)cc1)c1ccc(-c2cccc(Cl)c2)o1 | 1 | -1 | 22 | 4 | 2 | -5
CCCn1c(N)c(C(=O)NS(=O)(=O)c2ccc(C)cc2)c(=O)n(C)c1=O | 6 | 0 | 2 | 17* | -3 | 6
Cc1c(CCOC(=O)C2C3CC4CC(C3)CC2C4)sc[n+]1CC(=O)c1ccc(Br)cc1 (stereo not given) | -21 | -5 | 21 | -1 | 39* | -12
O=C(COC(=O)c1ccc(F)c(S(=O)(=O)N2CCOCC2)c1)NCCc1ccccc1 | 27* | 1 | 2 | 1 | -29 | -17
CSc1ccc(Cn2nnc(C(=O)NCc3ccccc3)c2N)cc1 | -3 | 34* | 22 | 19* | 14 | -1
CCOC(=O)C1=C(CC)Nc2ccccc2N/C1=N\S(=O)(=O)c1cc(Br)ccc1Br | -30 | -3 | -16 | 15 | 34* | 33*

Screening data from PubChem.
